The record followed here is PubChem BioAssay (NCATS).

Results filed as inconclusive are left out. Activity calls are given as the source filed them. Calls come from the whole dose curve; as a rule, active = well fitted activation curve with a large enough effect; inconclusive = small, poorly fitted or top-dose-only effect; inactive = no such curve, though single readings can be large or run the other way. Positions of bridges follow the written chain, without caps; N, C: chain ends. Non-standard residues stand in square brackets, D forms with d. Residues, ends and D or L forms follow the SMILES beside them. hArg = N=C(N)NCCCC[C@H](N)C(=O)O; Mpa = O=C(O)CCS
Potency is the fitted concentration of half-maximal effect.

Chain of Cellular tumor antigen p53 (Homo sapiens) (P04637 whole entry, looked up): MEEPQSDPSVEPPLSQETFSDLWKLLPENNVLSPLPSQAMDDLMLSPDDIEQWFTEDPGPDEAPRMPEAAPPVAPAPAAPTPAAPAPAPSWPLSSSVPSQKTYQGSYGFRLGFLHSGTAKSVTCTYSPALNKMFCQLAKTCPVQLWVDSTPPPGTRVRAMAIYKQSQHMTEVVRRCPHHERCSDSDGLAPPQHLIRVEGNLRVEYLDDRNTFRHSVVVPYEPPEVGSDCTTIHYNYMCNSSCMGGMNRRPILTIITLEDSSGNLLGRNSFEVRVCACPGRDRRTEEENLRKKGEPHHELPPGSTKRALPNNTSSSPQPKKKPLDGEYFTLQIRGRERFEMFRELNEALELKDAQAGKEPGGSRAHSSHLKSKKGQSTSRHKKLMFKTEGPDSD

This test addresses Cellular tumor antigen p53 (Homo sapiens) (UniProt P04637). As to the kind of experiment: Primary qHTS for small molecule compounds that upregulate eGFP-tagged delta133p53alpha (in N-terminal) cells. (AID 2060322).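 For activation: series mostly up to about 56 µM; 0% = DMSO vehicle and 100% = reference activator.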 Note: nearly all actives have a fitted effect of over 75% in size. The settings on record: NCI-H358 eGFP-delta133p53alpha fluorescence, 24 h; activation: hits give high values. The method, boiled down: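 NCI-H358 cells pre-induced 24 h with 10 ng/ml doxycycline to express N-terminal eGFP-delta133p53alpha, then dosed 24 h at 37C without doxycycline; fixed, Hoechst-stained, GFP intensity by laser scanning cytometry, normalized to DMSO (0%) and 57.5 uM 5-azacytidine (100%).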
(In general: qHTS replaces the single test concentration by a dilution series.)
For the compound `CCCCCCCCCCCCCCCC(=O)O`, the activation was -13.4% (inactive).

Regarding `CC(C)(C)c1[nH]cnc1C=c1[nH]c(=O)c(=Cc2ccccc2)[nH]c1=O`, the activation was -1.26% (inactive). As for `CN=C(N)NC(=O)Nc1c(C)cccc1C`, the activation was 5.86% (inactive). Same read-out and setting: the same measure for `CN[C@@H]1[C@@H](O)[C@@H](O[C@@H]2[C@@H](O)[C@H](O[C@H]3O[C@H](CN)[C@@H](O)[C@H](O)[C@@H]3O)[C@@H](N)C[C@@H]2NC(=O)[C@@H](O)CN)OC[C@]1(C)O`: -2.48% (inactive); for `CNc1nc(-c2ccc3c(N)n[nH]c3c2)cc(N2C[C@@H](C(=O)NC3CCCCC3)CC[C@@H]2C)n1`: -21.3% (inactive). Consider `Nc1ccc(C(=O)Nc2ccccc2N)cc1`, for which the activation was -7.53% (inactive). Still for that read-out and setting: the figure for `CN(C)CCOC(c1ccc(Cl)cc1)c1ccccn1` (stereo not given) is 15.3% (inactive). Regarding `O=C(O)c1ccc(OCCN2CCCCC2)cc1`, the activation was -14.1% (inactive). For `CC1(C)OC[C@@H](COC(=O)CCc2ccc(OC[C@@H](O)CNCCNC(=O)N3CCOCC3)cc2)O1`, the activation is 10% (inactive). On to `Cc1ncc(CO)c(C=O)c1O`, for which the activation was -3.35% (inactive). For the compound `CCCCCCCCCCCCCCCC(=O)OC(C)C`, the activation is -15.3% (inactive). On to `CCN(CC)CCNC(=O)c1c(C)[nH]c(C=C2C(=O)Nc3ccc(F)cc32)c1C`, for which the Potency is 12.5 µM (active).

`CCCCCCCCCCOc1cc2c(=O)c(C(=O)OCC)c[nH]c2cc1OCC`: the activation is -12.6% (inactive). As for `O=[N+]([O-])c1cccc(S(=O)(=O)NCCNS(=O)(=O)c2cccc([N+](=O)[O-])c2)c1`, the activation was 24.3% (inactive). `C=CC[N+]1([C@H]2C[C@H]3[C@@H]4CC[C@H]5C[C@H](O)[C@@H](N6CCOCC6)C[C@]5(C)[C@@H]4CC[C@]3(C)[C@H]2OC(C)=O)CCCC1`: the activation is 4.45% (inactive). For the compound `C/C(=N\O)[C@@H](C)NCC(C)(C)CN[C@H](C)/C(C)=N/O`, the activation is -12.6% (inactive). For `NC(=O)[C@@H]1CSSCCC(=O)N[C@@H](CCCCN=C(N)N)C(=O)NCC(=O)N[C@@H](CC(=O)O)C(=O)N[C@@H](Cc2c[nH]c3ccccc23)C(=O)N2CCC[C@H]2C(=O)N1` ([Mpa][hArg]GDWPC-NH2; disulfide 1-7), the activation was 2.82% (inactive). Same read-out and setting: the figure for `Cc1c[nH]c2ccccc12` is 17.6% (inactive). On to `Cc1cnc(NS(=O)(=O)c2ccc(N)cc2)nc1`, for which the activation is 2.82% (inactive). Take `CCCCCCCCOc1ccccc1C(=O)Nc1ccc(C(=O)OCC[N+](C)(CC)CC)cc1`: the activation was -5.01% (inactive).

Consider `N=C(N)N`, for which the activation was 7.34% (inactive). For the compound `CCCC(=O)O[C@]1(C(=O)CC)CC[C@H]2[C@@H]3CCC4=CC(=O)CC[C@]4(C)[C@H]3[C@@H](O)C[C@@]21C`, the activation was -20.9% (inactive).

`O=C(NNC(=O)c1ccc(CNS(=O)(=O)c2ccc(F)c(Cl)c2)cc1)c1ccccc1`: the activation is 15.5% (inactive). Turning to `CC(C)Nc1cccnc1N1CCN(C(=O)c2cc3cc(NS(C)(=O)=O)ccc3[nH]2)CC1`, the activation is -10.7% (inactive). Same read-out and setting: the same measure for `O=C(Cn1ccnc1[N+](=O)[O-])NCCO`: -9.21% (inactive). In the case of `CCCCCCCCCCCCCC[N+](C)(C)Cc1ccccc1`, the activation is 27.6% (inactive). For the compound `COC(=O)c1ccc(O)cc1`, the activation was 7.34% (inactive).

As for `CC[C@H]1OC(=O)[C@H](C)C(=O)[C@H](C)[C@@H](O[C@H]2O[C@H](C)C[C@H](N(C)C)[C@@H]2O)[C@](C)(OC)C[C@@H](C)C(=O)[C@H](C)[C@H]2N(CCCCn3cnc(-c4cccnc4)c3)C(=O)O[C@]12C`, the activation was 1.46% (inactive). Consider `NC(=O)n1c(O)c(C(=O)c2cccs2)c2cc(Cl)ccc21`, for which the activation was -6.21% (inactive). As to `Cc1c(C(N)=O)cc([N+](=O)[O-])cc1[N+](=O)[O-]`, the activation was -8.37% (inactive). Same read-out and setting: the figure for `Nc1ncnc2c1ncn2[C@@H]1O[C@@H](CO)[C@H](O)[C@H]1O` is -9.84% (inactive); for `Nc1c2ccccc2nc2ccccc12` it is -7.34% (inactive); for `O=C1c2ccccc2C(=O)C1c1ccccc1` it is -12.6% (inactive). As to `CCOC(=O)c1c(N)sc2c1CCN(Cc1ccccc1)C2`, the Potency is 15.5 µM (active).

With `O=C1c2c(O)cccc2Cc2cccc(O)c21`, the activation is -24.3% (inactive).

In the case of `C=CCc1ccc(O)c(OC)c1`, the activation is 15.1% (inactive).

For `CC(=O)Oc1ccc(C(=C2CCCCC2)c2ccc(OC(C)=O)cc2)cc1`, the activation is 9.6% (inactive).

With `CON=C(C(=O)N[C@@H]1C(=O)N2C(C(=O)OCOC(=O)C(C)(C)C)=C(C=Cc3scnc3C)CS[C@H]12)c1csc(N)n1`, the activation is -6.48% (inactive).

In the case of `CN1Cc2cc(C(=O)N3CCC(C4CCNCC4)CC3)ccc2NC(CC(=O)O)C1=O` (stereo not given), the activation was -16.7% (inactive).

Take `CCN(CC)CCNc1ccc(CO)c2sc3ccccc3c(=O)c12`: the activation is 28.5% (inactive).
